{"source": "PubChem BioAssay (Tox21)", "note": "Values joined by “and” are separate entries in the source; they are usually repeats but may differ in a detail not shown here. Identical values can stand only once. Inconclusive results are not listed. A structure can be active in one record and inactive in another. Active and inactive are the calls of the source. Calls follow the shape of the dose curve; as a rule, active = well fitted curve in the direction sought with a large enough effect in the repeat runs; inconclusive = weak or mixed curves; inactive = no such curve, though single readings can be large; an effect the other way counts as inactive or inconclusive. Positions of bridges follow the written chain, without caps; N, C: chain ends. Non-standard residues stand in square brackets, D forms with d. Residues, ends and D or L forms follow the SMILES beside them. *: point of attachment. Dab(CH2SO3H) = N[C@@H](CCNCS(=O)(=O)O)C(=O)O; X3 = CC[C@@H](C)CCCCC(=O)*; Dab = NCC[C@H](N)C(=O)O; also: nearly all actives have a fitted effect of over 40% in size"}
{"biological_target": "Nuclear receptor subfamily 1 group I member 2 (Homo sapiens) (UniProt O75469)", "assay": "CYP3A4 induction through human pregnane X receptor (PXR) by small molecules, qHTS assay (AID 1346984); also: potency is read from the fitted curve at half-maximal effect; as to activation: % is scaled to controls: 0 for no effect and ±100 for the full control effect", "settings": "DPX-2 HepG2 PXR, CYP3A4-luciferin luminescence, 24 h; series mostly up to 46.1 µM; activation: at the top concentration", "in_short": "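Cells (DPX-2; HepG2 with PXR element plus CYP3A4-promoter luciferase) settled 5hr, then were treated 24hr at 37C. A 3hr, 3uM-final Luciferin-IPA step preceded luminescence measurement with One-Glo.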"}
{"compound": "CNCCC=C1c2ccccc2CCc2ccccc21", "Potency": "7.08 µM (active)"}
{"compound": "NCC(O)CC(=O)O", "note": "(centres undefined)", "activation": "-2.43% (inactive)"}
{"compound": "CC(CNC(=O)c1cccnc1)NC(=O)c1cccnc1", "note": "(centres undefined)", "activation": "-8% (inactive)"}
{"compound": "FC(F)(F)C(F)(F)C(F)(F)C(F)(F)C(F)(F)F", "activation": "-8.47% (inactive)"}
{"compound": "CC12CCC(C1)C(C)(C)C2=O", "note": "(centres undefined)", "activation": "-4.4% (inactive)"}
{"compound": "N[C@H](C(=O)O)[C@@H]1CC(Cl)=NO1", "activation": "-10.3% (inactive)"}
{"compound": "C=C1[C@H](CO)[C@@H](O)C[C@@H]1n1cnc2c(=O)[nH]c(N)nc21", "activation": "-4.69% (inactive)"}
{"compound": "CC12CCC(C[N+](C)(CCC[N+](C)(C)C)C1)C2(C)C", "note": "(centres undefined)", "activation": "-8.59% (inactive)"}
{"compound": "N=C(N)c1ccc(/C=C/c2ccc(C(=N)N)cc2O)cc1", "activation": "-6.04% (inactive)"}
{"compound": "OCCCNc1ccccc1", "activation": "-0.808% (inactive)"}
{"compound": "CC[C@@H](C)CCCCC(=O)N[C@@H](CCNCS(=O)(=O)O)C(=O)N[C@H](C(=O)N[C@@H](CCNCS(=O)(=O)O)C(=O)N[C@H]1CCNC(=O)[C@H]([C@@H](C)O)NC(=O)[C@H](CCNCS(=O)(=O)O)NC(=O)[C@H](CCNCS(=O)(=O)O)NC(=O)[C@H](CC(C)C)NC(=O)[C@@H](CC(C)C)NC(=O)[C@H](CCNCS(=O)(=O)O)NC1=O)[C@@H](C)O", "note": "(X3-[Dab(CH2SO3H)]T[Dab(CH2SO3H)][Dab][Dab(CH2SO3H)][dL]L[Dab(CH2SO3H)][Dab(CH2SO3H)]T; lactam 4-C)", "activation": "-11.5% (inactive)"}
{"compound": "C(=C\\c1ccncc1)/c1ccccc1", "activation": "-10% (inactive)"}
{"compound": "NC(=O)C1c2ccccc2CCc2ccccc21", "activation": "8.4% (inactive)"}
{"compound": "CC(C)OC(=O)Nc1ccc2nc(-c3cscn3)[nH]c2c1", "activation": "-7.22% (inactive)"}
{"compound": "CC1CCCC(C)N1NC(=O)c1ccc(Cl)c(S(N)(=O)=O)c1", "note": "(centres undefined)", "activation": "17.3% [at 20.6 µM] (inactive)"}
{"compound": "O=C1c2c(O)cccc2[C@H]([C@@H]2O[C@H](CO)[C@@H](O)[C@H](O)[C@H]2O)c2cc(CO)cc(O)c21", "activation": "-4.94% (inactive)"}
{"compound": "CC(=O)OCC(=O)[C@@]1(O)CC[C@H]2[C@@H]3CCC4=CC(=O)CC[C@]4(C)C3=CC[C@@]21C", "activation": "0.887% (inactive)"}
{"compound": "O=C(O)c1cc(O)c2c(c1)[C@H]([C@H]1c3cc(C(=O)O)cc(O)c3C(=O)c3c(O[C@@H]4O[C@H](CO)[C@@H](O)[C@H](O)[C@H]4O)cccc31)c1cccc(O[C@@H]3O[C@H](CO)[C@@H](O)[C@H](O)[C@H]3O)c1C2=O", "activation": "-5.72% (inactive)"}
{"compound": "CC(C)(Oc1ccc(C2CCCc3ccccc32)cc1)C(=O)O", "note": "(centres undefined)", "activation": "7.87% (inactive)"}
{"compound": "CN=C(N)NCCC[C@H](N)C(=O)O", "activation": "-2.99% (inactive)"}
{"compound": "O=C(O)[C@H]1CN(C/C=C/P(=O)(O)O)CCN1", "activation": "-16.1% (inactive)"}
{"compound": "C[C@]12O[C@H](C[C@]1(O)CO)n1c3ccccc3c3c4c(c5c6ccccc6n2c5c31)CNC4=O", "activation": "-23.9% (inactive)"}
{"compound": "CCN1\\C(=C/C=C/C=C/c2sc3ccccc3[n+]2CC)Sc2ccccc21", "activation": "-30.5% (inactive)"}
{"compound": "Nc1nc(NC2CC2)c2ncn([C@@H]3C=C[C@@H](CO)C3)c2n1", "activation": "-6.05% (inactive)"}
{"compound": "C/C=C/C1=C(C(=O)O)N2C(=O)[C@@H](NC(=O)[C@H](N)c3ccc(O)cc3)[C@H]2SC1", "activation": "-1.21% (inactive)"}
{"compound": "CC(C)C[C@H](NC(=O)[C@@H](COC(C)(C)C)NC(=O)[C@H](Cc1ccc(O)cc1)NC(=O)[C@H](CO)NC(=O)[C@H](Cc1c[nH]c2ccccc12)NC(=O)[C@H](Cc1cnc[nH]1)NC(=O)[C@@H]1CCC(=O)N1)C(=O)N[C@@H](CCCN=C(N)N)C(=O)N1CCC[C@H]1C(=O)NNC(N)=O", "activation": "-5.26% (inactive)"}
{"compound": "O=C(O)COc1ccccc1/C=N/NC(=O)c1ccncc1", "activation": "-7.49% (inactive)"}
{"compound": "COc1ccc(/C=C/C(=O)O)cc1", "activation": "3.54% (inactive)"}
{"compound": "Cc1onc(-c2c(F)cccc2Cl)c1C(=O)N[C@@H]1C(=O)N2[C@@H]1SC(C)(C)[C@@H]2C(=O)O", "activation": "21.2% (inactive)"}
{"compound": "NC(=O)[C@H]1O[C@@H](O)[C@H](O)[C@@H](O)[C@@H]1O", "activation": "-1.69% (inactive)"}
{"compound": "C=CC[N@@+]12CC[C@@]34c5ccccc5N5/C=C6/[C@H]7C[C@H]8[C@@]9(CC[N@@+]8(CC=C)C/C7=C/CO)c7ccccc7N(/C=C(/[C@@H](C[C@@H]31)/C(=C\\CO)C2)[C@H]54)[C@@H]69", "activation": "9.55% [at 20.6 µM] (inactive)"}
{"compound": "O=C(O)Cc1nn(Cc2ccc(Br)cc2F)c(=O)c2ccccc12", "activation": "10.5% (inactive)"}
{"compound": "CC[C@H](C)C(=O)O[C@H]1CCC=C2C=C[C@H](C)[C@H](CC[C@@H]3C[C@@H](O)CC(=O)O3)[C@H]21", "activation": "4.72% (inactive)"}
{"compound": "CC(C)(COP(=O)(O)OP(=O)(O)OC[C@H]1O[C@@H](n2cnc3c(N)ncnc32)[C@H](O)[C@@H]1OP(=O)(O)O)C(O)C(=O)NCCC(=O)NCCS", "note": "(some centres undefined)", "activation": "-9.98% (inactive)"}
{"compound": "Cc1cnc(C(=O)O)c[n+]1[O-]", "Potency": "inactive"}
{"compound": "CC1(C)S[C@@H]2[C@H](NC(=O)[C@@H](NC(=O)N3CCNC3=O)c3ccccc3)C(=O)N2[C@H]1C(=O)O", "activation": "-1.03% [at 20.6 µM] (inactive)"}
{"biological_target": "Nuclear receptor subfamily 1 group I member 2 (Homo sapiens) (UniProt O75469)", "assay": "Human pregnane X receptor (PXR) activation by small molecules, qHTS assay (AID 1346985); also: potency is read from the fitted curve at half-maximal effect; as to activation: % is scaled to controls: 0 for no effect and ±100 for the full control effect", "settings": "DPX-2 HepG2 CYP3A4-luciferase, 24 h; series mostly up to 38.3 µM; activation: at the top concentration", "in_short": "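DPX-2 cells (HepG2 co-transfected with a PXR response element and a CYP3A4-promoter luciferase construct) were seeded at 2,000 per well, rested 5 hr at 37C, then exposed to DMSO-dissolved compounds for 24 hr. Activation was read as luciferase luminescence.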"}
{"compound": "NCC(O)CC(=O)O", "note": "(centres undefined)", "activation": "10.3% (inactive)"}
{"compound": "CC(CNC(=O)c1cccnc1)NC(=O)c1cccnc1", "note": "(centres undefined)", "activation": "-6.32% (inactive)"}
{"compound": "FC(F)(F)C(F)(F)C(F)(F)C(F)(F)C(F)(F)F", "activation": "-13.5% (inactive)"}
{"compound": "CC12CCC(C1)C(C)(C)C2=O", "note": "(centres undefined)", "activation": "-3.43% (inactive)"}
{"compound": "N[C@H](C(=O)O)[C@@H]1CC(Cl)=NO1", "activation": "-1.23% (inactive)"}
{"compound": "C=C1[C@H](CO)[C@@H](O)C[C@@H]1n1cnc2c(=O)[nH]c(N)nc21", "activation": "0.315% (inactive)"}
{"compound": "CC12CCC(C[N+](C)(CCC[N+](C)(C)C)C1)C2(C)C", "note": "(centres undefined)", "activation": "16.4% (inactive)"}
{"compound": "OCCCNc1ccccc1", "activation": "9.79% (inactive)"}
{"compound": "CC(C)[N+]1(C)[C@@H]2CC[C@H]1CC(OC(=O)C(CO)c1ccccc1)C2", "note": "(some centres undefined)", "activation": "8.06% (inactive)"}
{"compound": "CC[C@@H](C)CCCCC(=O)N[C@@H](CCNCS(=O)(=O)O)C(=O)N[C@H](C(=O)N[C@@H](CCNCS(=O)(=O)O)C(=O)N[C@H]1CCNC(=O)[C@H]([C@@H](C)O)NC(=O)[C@H](CCNCS(=O)(=O)O)NC(=O)[C@H](CCNCS(=O)(=O)O)NC(=O)[C@H](CC(C)C)NC(=O)[C@@H](CC(C)C)NC(=O)[C@H](CCNCS(=O)(=O)O)NC1=O)[C@@H](C)O", "note": "(X3-[Dab(CH2SO3H)]T[Dab(CH2SO3H)][Dab][Dab(CH2SO3H)][dL]L[Dab(CH2SO3H)][Dab(CH2SO3H)]T; lactam 4-C)", "activation": "-0.471% (inactive)"}
{"compound": "CC(C)OC(=O)Nc1ccc2nc(-c3cscn3)[nH]c2c1", "Potency": "5.01 µM (active)"}
{"compound": "CC1CCCC(C)N1NC(=O)c1ccc(Cl)c(S(N)(=O)=O)c1", "note": "(centres undefined)", "activation": "6.65% [at 17.1 µM] (inactive)"}
{"compound": "O=C1c2c(O)cccc2[C@H]([C@@H]2O[C@H](CO)[C@@H](O)[C@H](O)[C@H]2O)c2cc(CO)cc(O)c21", "activation": "12.3% (inactive)"}
{"compound": "CC(=O)OCC(=O)[C@@]1(O)CC[C@H]2[C@@H]3CCC4=CC(=O)CC[C@]4(C)C3=CC[C@@]21C", "activation": "9.96% (inactive)"}
{"compound": "O=C(O)c1cc(O)c2c(c1)[C@H]([C@H]1c3cc(C(=O)O)cc(O)c3C(=O)c3c(O[C@@H]4O[C@H](CO)[C@@H](O)[C@H](O)[C@H]4O)cccc31)c1cccc(O[C@@H]3O[C@H](CO)[C@@H](O)[C@H](O)[C@H]3O)c1C2=O", "activation": "-18.8% (inactive)"}
{"compound": "CC(C)(Oc1ccc(C2CCCc3ccccc32)cc1)C(=O)O", "note": "(centres undefined)", "activation": "24.9% (inactive)"}
{"compound": "O=C(O)[C@H]1CN(C/C=C/P(=O)(O)O)CCN1", "activation": "4.11% (inactive)"}
{"compound": "C[C@]12O[C@H](C[C@]1(O)CO)n1c3ccccc3c3c4c(c5c6ccccc6n2c5c31)CNC4=O", "activation": "-11.4% (inactive)"}
{"compound": "C/C=C/C1=C(C(=O)O)N2C(=O)[C@@H](NC(=O)[C@H](N)c3ccc(O)cc3)[C@H]2SC1", "activation": "-2.57% (inactive)"}
{"compound": "O=C(O)COc1ccccc1/C=N/NC(=O)c1ccncc1", "activation": "-1.76% (inactive)"}
{"compound": "COc1ccc(/C=C/C(=O)O)cc1", "activation": "-8.63% (inactive)"}
{"compound": "Cc1onc(-c2c(F)cccc2Cl)c1C(=O)N[C@@H]1C(=O)N2[C@@H]1SC(C)(C)[C@@H]2C(=O)O", "Potency": "inactive and 25.1 µM (active)"}
{"compound": "NC(=O)[C@H]1O[C@@H](O)[C@H](O)[C@@H](O)[C@@H]1O", "activation": "-3.53% (inactive)"}
{"compound": "C=CC[N@@+]12CC[C@@]34c5ccccc5N5/C=C6/[C@H]7C[C@H]8[C@@]9(CC[N@@+]8(CC=C)C/C7=C/CO)c7ccccc7N(/C=C(/[C@@H](C[C@@H]31)/C(=C\\CO)C2)[C@H]54)[C@@H]69", "activation": "-5.59% [at 17.1 µM] (inactive)"}
{"compound": "O=C(O)Cc1nn(Cc2ccc(Br)cc2F)c(=O)c2ccccc12", "activation": "-2.97% (inactive)"}
{"compound": "CC[C@H](C)C(=O)O[C@H]1CCC=C2C=C[C@H](C)[C@H](CC[C@@H]3C[C@@H](O)CC(=O)O3)[C@H]21", "activation": "8.75% (inactive)"}
{"compound": "CC(C)(COP(=O)(O)OP(=O)(O)OC[C@H]1O[C@@H](n2cnc3c(N)ncnc32)[C@H](O)[C@@H]1OP(=O)(O)O)C(O)C(=O)NCCC(=O)NCCS", "note": "(some centres undefined)", "activation": "-18.7% (inactive)"}
{"compound": "Cc1cnc(C(=O)O)c[n+]1[O-]", "Potency": "inactive"}
